{"source": "the supplement of paper PMC4466140"}
{"molecular_target": "AgAbp1", "experiment": "SPOT peptide array binding signal intensity (averaged, normalized) (arbitrary units (background-subtracted, floor 0; scale differs between SH3 domains)); higher = stronger binding of the SH3 domain to the peptide", "summary_of_the_method": "(§1)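 Four yeast species supplied the SH3 domains, which were expressed as GST fusions in E. coli BL21(DE3) and purified on glutathione Sepharose. Incubation with cellulose membranes carrying synthetic 15-mer peptides, cysteines exchanged for serines, ran overnight at 4°C at 10 μg/ml in TBS-based blocking buffer. Binding signal is reported as normalized, background-subtracted spot intensity averaged over replicates, in arbitrary units not shared between domains.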"}
{"binder": "LFMKGTPEFPKSGFS", "SPOT peptide array binding signal intensity": "≤ 0"}
{"molecular_target": "AgBbc1", "experiment": "SPOT peptide array binding signal intensity (averaged, normalized) (arbitrary units (background-subtracted, floor 0; scale differs between SH3 domains)); higher = stronger binding of the SH3 domain to the peptide", "summary_of_the_method": "as §1"}
{"binder": "LFMKGTPEFPKSGFS", "SPOT peptide array binding signal intensity": 12.5}
{"molecular_target": "AgBem1-D1", "experiment": "SPOT peptide array binding signal intensity (averaged, normalized) (arbitrary units (background-subtracted, floor 0; scale differs between SH3 domains)); higher = stronger binding of the SH3 domain to the peptide", "summary_of_the_method": "as §1"}
{"binder": "LFMKGTPEFPKSGFS", "SPOT peptide array binding signal intensity": 224}
{"molecular_target": "AgBzz1-D1", "experiment": "SPOT peptide array binding signal intensity (averaged, normalized) (arbitrary units (background-subtracted, floor 0; scale differs between SH3 domains)); higher = stronger binding of the SH3 domain to the peptide", "summary_of_the_method": "as §1"}
{"binder": "LFMKGTPEFPKSGFS", "SPOT peptide array binding signal intensity": 8.5}
{"molecular_target": "AgBzz1-D2", "experiment": "SPOT peptide array binding signal intensity (averaged, normalized) (arbitrary units (background-subtracted, floor 0; scale differs between SH3 domains)); higher = stronger binding of the SH3 domain to the peptide", "summary_of_the_method": "as §1"}
{"binder": "LFMKGTPEFPKSGFS", "SPOT peptide array binding signal intensity": 7}
{"molecular_target": "AgCyk3", "experiment": "SPOT peptide array binding signal intensity (averaged, normalized) (arbitrary units (background-subtracted, floor 0; scale differs between SH3 domains)); higher = stronger binding of the SH3 domain to the peptide", "summary_of_the_method": "as §1"}
{"binder": "LFMKGTPEFPKSGFS", "SPOT peptide array binding signal intensity": "≤ 0"}
{"molecular_target": "AgFus1", "experiment": "SPOT peptide array binding signal intensity (averaged, normalized) (arbitrary units (background-subtracted, floor 0; scale differs between SH3 domains)); higher = stronger binding of the SH3 domain to the peptide", "summary_of_the_method": "as §1"}
{"binder": "LFMKGTPEFPKSGFS", "SPOT peptide array binding signal intensity": 479}
{"molecular_target": "AgHof1", "experiment": "SPOT peptide array binding signal intensity (averaged, normalized) (arbitrary units (background-subtracted, floor 0; scale differs between SH3 domains)); higher = stronger binding of the SH3 domain to the peptide", "summary_of_the_method": "as §1"}
{"binder": "LFMKGTPEFPKSGFS", "SPOT peptide array binding signal intensity": 7}
{"molecular_target": "AgHse1", "experiment": "SPOT peptide array binding signal intensity (averaged, normalized) (arbitrary units (background-subtracted, floor 0; scale differs between SH3 domains)); higher = stronger binding of the SH3 domain to the peptide", "summary_of_the_method": "as §1"}
{"binder": "LFMKGTPEFPKSGFS", "SPOT peptide array binding signal intensity": 104}
{"molecular_target": "AgLsb1", "experiment": "SPOT peptide array binding signal intensity (averaged, normalized) (arbitrary units (background-subtracted, floor 0; scale differs between SH3 domains)); higher = stronger binding of the SH3 domain to the peptide", "summary_of_the_method": "as §1"}
{"binder": "LFMKGTPEFPKSGFS", "SPOT peptide array binding signal intensity": "≤ 0"}
{"molecular_target": "AgLsb4", "experiment": "SPOT peptide array binding signal intensity (averaged, normalized) (arbitrary units (background-subtracted, floor 0; scale differs between SH3 domains)); higher = stronger binding of the SH3 domain to the peptide", "summary_of_the_method": "as §1"}
{"binder": "LFMKGTPEFPKSGFS", "SPOT peptide array binding signal intensity": 5}
{"molecular_target": "AgMyo5", "experiment": "SPOT peptide array binding signal intensity (averaged, normalized) (arbitrary units (background-subtracted, floor 0; scale differs between SH3 domains)); higher = stronger binding of the SH3 domain to the peptide", "summary_of_the_method": "as §1"}
{"binder": "LFMKGTPEFPKSGFS", "SPOT peptide array binding signal intensity": 5}
{"molecular_target": "AgNbp2", "experiment": "SPOT peptide array binding signal intensity (averaged, normalized) (arbitrary units (background-subtracted, floor 0; scale differs between SH3 domains)); higher = stronger binding of the SH3 domain to the peptide", "summary_of_the_method": "as §1"}
{"binder": "LFMKGTPEFPKSGFS", "SPOT peptide array binding signal intensity": 208}
{"molecular_target": "AgRvs167", "experiment": "SPOT peptide array binding signal intensity (averaged, normalized) (arbitrary units (background-subtracted, floor 0; scale differs between SH3 domains)); higher = stronger binding of the SH3 domain to the peptide", "summary_of_the_method": "as §1"}
{"binder": "LFMKGTPEFPKSGFS", "SPOT peptide array binding signal intensity": 0.667}
{"molecular_target": "AgSho1", "experiment": "SPOT peptide array binding signal intensity (averaged, normalized) (arbitrary units (background-subtracted, floor 0; scale differs between SH3 domains)); higher = stronger binding of the SH3 domain to the peptide", "summary_of_the_method": "as §1"}
{"binder": "LFMKGTPEFPKSGFS", "SPOT peptide array binding signal intensity": 248}
{"molecular_target": "AgSla1-D1-D2", "experiment": "SPOT peptide array binding signal intensity (averaged, normalized) (arbitrary units (background-subtracted, floor 0; scale differs between SH3 domains)); higher = stronger binding of the SH3 domain to the peptide", "summary_of_the_method": "as §1"}
{"binder": "LFMKGTPEFPKSGFS", "SPOT peptide array binding signal intensity": 4}
{"molecular_target": "AgSla1-D3", "experiment": "SPOT peptide array binding signal intensity (averaged, normalized) (arbitrary units (background-subtracted, floor 0; scale differs between SH3 domains)); higher = stronger binding of the SH3 domain to the peptide", "summary_of_the_method": "as §1"}
{"binder": "LFMKGTPEFPKSGFS", "SPOT peptide array binding signal intensity": 5}
{"molecular_target": "CaAbp1-D1", "experiment": "SPOT peptide array binding signal intensity (averaged, normalized) (arbitrary units (background-subtracted, floor 0; scale differs between SH3 domains)); higher = stronger binding of the SH3 domain to the peptide", "summary_of_the_method": "as §1"}
{"binder": "LFMKGTPEFPKSGFS", "SPOT peptide array binding signal intensity": 291}
{"molecular_target": "CaAbp1-D2", "experiment": "SPOT peptide array binding signal intensity (averaged, normalized) (arbitrary units (background-subtracted, floor 0; scale differs between SH3 domains)); higher = stronger binding of the SH3 domain to the peptide", "summary_of_the_method": "as §1"}
{"binder": "LFMKGTPEFPKSGFS", "SPOT peptide array binding signal intensity": 224}
{"molecular_target": "CaBbc1", "experiment": "SPOT peptide array binding signal intensity (averaged, normalized) (arbitrary units (background-subtracted, floor 0; scale differs between SH3 domains)); higher = stronger binding of the SH3 domain to the peptide", "summary_of_the_method": "as §1"}
{"binder": "LFMKGTPEFPKSGFS", "SPOT peptide array binding signal intensity": 40.5}
{"molecular_target": "CaBem1-D1", "experiment": "SPOT peptide array binding signal intensity (averaged, normalized) (arbitrary units (background-subtracted, floor 0; scale differs between SH3 domains)); higher = stronger binding of the SH3 domain to the peptide", "summary_of_the_method": "as §1"}
{"binder": "LFMKGTPEFPKSGFS", "SPOT peptide array binding signal intensity": 272}
{"molecular_target": "CaBzz1-D1", "experiment": "SPOT peptide array binding signal intensity (averaged, normalized) (arbitrary units (background-subtracted, floor 0; scale differs between SH3 domains)); higher = stronger binding of the SH3 domain to the peptide", "summary_of_the_method": "as §1"}
{"binder": "LFMKGTPEFPKSGFS", "SPOT peptide array binding signal intensity": 182}
{"molecular_target": "CaBzz1-D2", "experiment": "SPOT peptide array binding signal intensity (averaged, normalized) (arbitrary units (background-subtracted, floor 0; scale differs between SH3 domains)); higher = stronger binding of the SH3 domain to the peptide", "summary_of_the_method": "as §1"}
{"binder": "LFMKGTPEFPKSGFS", "SPOT peptide array binding signal intensity": 58.8}
{"molecular_target": "CaCyk3", "experiment": "SPOT peptide array binding signal intensity (averaged, normalized) (arbitrary units (background-subtracted, floor 0; scale differs between SH3 domains)); higher = stronger binding of the SH3 domain to the peptide", "summary_of_the_method": "as §1"}
{"binder": "LFMKGTPEFPKSGFS", "SPOT peptide array binding signal intensity": 7.5}
{"molecular_target": "CaFus1", "experiment": "SPOT peptide array binding signal intensity (averaged, normalized) (arbitrary units (background-subtracted, floor 0; scale differs between SH3 domains)); higher = stronger binding of the SH3 domain to the peptide", "summary_of_the_method": "as §1"}
{"binder": "LFMKGTPEFPKSGFS", "SPOT peptide array binding signal intensity": 914}
{"molecular_target": "CaHof1", "experiment": "SPOT peptide array binding signal intensity (averaged, normalized) (arbitrary units (background-subtracted, floor 0; scale differs between SH3 domains)); higher = stronger binding of the SH3 domain to the peptide", "summary_of_the_method": "as §1"}
{"binder": "LFMKGTPEFPKSGFS", "SPOT peptide array binding signal intensity": "≤ 0"}
{"molecular_target": "CaHse1", "experiment": "SPOT peptide array binding signal intensity (averaged, normalized) (arbitrary units (background-subtracted, floor 0; scale differs between SH3 domains)); higher = stronger binding of the SH3 domain to the peptide", "summary_of_the_method": "as §1"}
{"binder": "LFMKGTPEFPKSGFS", "SPOT peptide array binding signal intensity": 113}
{"molecular_target": "CaLsb1", "experiment": "SPOT peptide array binding signal intensity (averaged, normalized) (arbitrary units (background-subtracted, floor 0; scale differs between SH3 domains)); higher = stronger binding of the SH3 domain to the peptide", "summary_of_the_method": "as §1"}
{"binder": "LFMKGTPEFPKSGFS", "SPOT peptide array binding signal intensity": 3.5}
{"molecular_target": "CaLsb4", "experiment": "SPOT peptide array binding signal intensity (averaged, normalized) (arbitrary units (background-subtracted, floor 0; scale differs between SH3 domains)); higher = stronger binding of the SH3 domain to the peptide", "summary_of_the_method": "as §1"}
{"binder": "LFMKGTPEFPKSGFS", "SPOT peptide array binding signal intensity": 196}
{"molecular_target": "CaMyo5", "experiment": "SPOT peptide array binding signal intensity (averaged, normalized) (arbitrary units (background-subtracted, floor 0; scale differs between SH3 domains)); higher = stronger binding of the SH3 domain to the peptide", "summary_of_the_method": "as §1"}
{"binder": "LFMKGTPEFPKSGFS", "SPOT peptide array binding signal intensity": 40.2}
